Experimental data from the OligoGym collection.

Molecular target: HEPH
Test: pooled miR-30 sensor sort-seq; sequence = guide strand
Conditions: shRNA
Note: reference of the scale not given here.

| Sequence | sensor-assay potency score (higher = more potent) |
| --- | --- |
| TAGTAGATTCTAGCACTCCATG | -1.17 |
| TATCCTCTGAAAGCAGTCGGAA | -1.21 |
| TAGATGGTCTTCTTGTAGGTTC | -0.407 |

Molecular target: HERC1
Test: as above
Conditions: shRNA

| Sequence | sensor-assay potency score (higher = more potent) |
| --- | --- |
| TTCATAGGCATACTGCTCCTGA | -0.419 |
| TTCTCCAACCAGCTTAACCTTC | -1.11 |
| TATTCATGTAAAACTGTCCTTT | -0.17 |
| TAACAGACACATCCTTTCGATA | -0.966 |
| TTCTGCACTAGTCACATTGGTC | -0.675 |
| TTGTCCATGTCGATTGAGCGGC | -0.831 |
| TTATGTTCTTATAACATCTATG | -0.965 |
| TAGTTGTCCATGTCGATTGAGC | -0.739 |
| TAGTGGTTGAGAAACATTCTAA | -0.582 |
| TATTGTAACCCACTTCTGCGGT | -0.596 |
| TTTCTGTAGTGAACATAGCAGT | -0.617 |
| TAACAGAATGGACATCTGCTGA | -0.647 |

Molecular target: HERC3
Test: as above
Conditions: shRNA

| Sequence | sensor-assay potency score (higher = more potent) |
| --- | --- |
| TACTTTGCCACCACACACCTTT | 0.0362 |
| TTGTGCTCTACAAAACACGTGT | 0.203 |
| ATAATATCTGAACAACACCATT | -1.67 |
| TATCTGAACAACACCATTGATT | -0.697 |
| TAACTTCTCAAATAACACCCTA | -0.57 |
| TTTACATTGAGTAACTTCTTGT | -0.154 |
| TTCAGCTTTTGTATTAACCTGG | 0.299 |
| TACATTGAGTAACTTCTTGTAG | 0.402 |
| TTATCTAGTACTTTGCTGGGGT | 0.669 |
| TTGAACTATATGCACACACATA | -1.08 |
| TAGCTTTCTCGGCAGATCGTGA | -0.772 |

Molecular target: HES7
Test: as above
Conditions: shRNA

| Sequence | sensor-assay potency score (higher = more potent) |
| --- | --- |
| AAGCGAAGCAGGCACTCGCGGA | -1.48 |
| TTTGGGGCGCAGATAGCCGTGC | -0.737 |
| AACCGGACAAGTAGCAGCTGGC | -1.06 |
| TATCTCCGCTTTCTCCAGCTTC | -1.2 |
| AGCGGCTTGAGCATCTTGGGGC | -0.755 |
| TTCGCTCCCTCAAGTAGCCCAC | -0.598 |
| TTTCTCCAGCTTCGGGTTCCGG | -1.22 |
| AAACCGGACAAGTAGCAGCTGG | -0.705 |
| TTGGGCGCCCCGTCTTGTCTGT | -1.06 |
| ATATAGACCACATCTCACCCGC | -0.0228 |
| TCCGCTTTCTCCAGCTTCGGGT | -1.29 |
| TTCCGGAGGTTCTGGTCCCGGG | -1.41 |
